Potency data for 15 compounds are collected here from PubChem BioAssay AID651599 (National Center for Advancing Translational Sciences (NCATS), 2012).

Inconclusive results are not listed. A call without a number means that no potency is given here. Active and inactive are the calls of the source. Calls come from the whole dose curve; as a rule, active = well fitted inhibition curve with a large enough effect; inconclusive = small, poorly fitted or top-dose-only effect; inactive = no such curve, though single readings can be large or run the other way.

This assay has as its target Tumor susceptibility gene 101 protein (Homo sapiens) (UniProt Q99816). The assay is described as follows: qHTS Assay for Iinhibitors of HIV-1 Budding by Blocking the Interaction of PTAP/TSG101: Hit Validation in TR assay. In a few lines: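 Fluorescence polarization: Tsg101 binding domain (10 uM final) with Texas Red-labelled PTAP peptide (50 nM final) in HEPES pH 7.5, 0.15 M NaCl, Tween 20, EDTA, TCEP; 20 min binding at room temperature after compound addition.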
(In general: qHTS replaces the single test concentration by a dilution series.)
Potency is the fitted concentration of half-maximal effect.

Chain of Tumor susceptibility gene 101 protein (Homo sapiens) (Q99816 whole entry, looked up, the tested form may be a part): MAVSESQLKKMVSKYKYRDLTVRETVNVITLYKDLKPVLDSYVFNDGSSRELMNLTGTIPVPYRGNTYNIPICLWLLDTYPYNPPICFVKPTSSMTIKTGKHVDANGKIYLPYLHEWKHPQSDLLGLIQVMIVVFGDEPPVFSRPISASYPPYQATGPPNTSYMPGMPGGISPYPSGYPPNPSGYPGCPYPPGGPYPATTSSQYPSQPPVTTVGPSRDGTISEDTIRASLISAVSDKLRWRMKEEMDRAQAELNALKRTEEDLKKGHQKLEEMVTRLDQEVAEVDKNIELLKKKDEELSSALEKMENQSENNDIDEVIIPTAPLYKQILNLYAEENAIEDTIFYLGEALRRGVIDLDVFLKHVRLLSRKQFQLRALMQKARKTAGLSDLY

With `Cc1nc2nc(-c3cccs3)cn2nc1C`, the Potency result is “inactive”.

As to `NC(=O)CSc1nc2c(sc3ccccc32)c(=O)n1CCCC(=O)NCC1CCCO1` (stereo not given), the Potency entry is “inactive”.

Take `N#CC(C#N)=C1C=C2C=C(N3CCCCC3)CCC2CC1` (stereo not given): the Potency entry was “inactive”.

On to `C/C(N)=C(/C#N)C(=O)CSc1ncnc2ccccc12`, for which the Potency entry is “inactive”.

With `CC(=O)Nc1ccc(N2C(=O)c3cccc4c(O)ccc(c34)C2=O)cc1`, the Potency result was “inactive”.

On to `CC(=O)c1ccc(N2C(=O)C3C(C2=O)C(C(=O)c2ccc(Cl)cc2)N2CCCC32)cc1` (stereo not given), for which the Potency entry is “inactive”.

As for `CC(=O)c1cccc(-n2nnnc2SCC(=O)Nc2cc(C)on2)c1`, the Potency result was “inactive”.

`Cn1cc(/C=C2\SC(=S)N(NC(=O)c3cccc(Cl)c3)C2=O)c2ccccc21`: the Potency entry was “inactive”.

With `CCN(CC)c1ccc(/C=C/C(=O)c2ccc(Br)cc2)cc1`, the Potency was 16.3 µM (active).

Regarding `c1ccc2[nH]c3cc4ncnc4cc3nc2c1`, the Potency result was “inactive”.

With `CCOC(=O)C1CCCN(c2nc3ccccc3nc2C(C#N)C(=O)NCc2ccccc2)C1` (stereo not given), the Potency result was “inactive”.

`N#Cc1cccc(NC(=O)CSc2ccc3c4c(cccc24)C(=O)c2ccccc2-3)c1`: the Potency result was “inactive”.

Consider `COc1cccc2c1C(=O)c1c(O)c3c(c(O)c1C2=O)C[C@@](O)(C(C)=O)C[C@@H]3O[C@H]1C[C@H](N)[C@H](O)[C@H](C)O1`, for which the Potency is 20.6 µM (active).

Regarding `Cc1ccc(C)c2nc3sc(C(=O)N4CCCc5ccccc54)c(N)c3cc12`, the Potency result was “inactive”.

On to `CN(N=Nc1ccc([N+](=O)[O-])cc1)c1ccccc1`, for which the Potency entry is “inactive”.
